Here are results for four compounds from PubChem BioAssay (EPA / NIEHS).

Results filed as inconclusive are left out. Active and inactive are the calls of the source. Rule for the calls, unless noted: active = hit-call score of the fitted dose curve at least 0.9, where 1 is the maximum; inactive = score below 0.9.

Test [1] is described as follows: ATG_PBREM_CIS: Attagene CIS-FACTORIAL HepG2 Assay for human Phenobarbital-responsive Enhancer Module (PBREM) (AID 2282955). The note with it: HepG2 PBREM cis-reporter, Attagene multiplexed transcription; actives raise or lower the signal. Summed up:
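HepG2 cells transiently transfected with multiple cis-regulated reporter transcription units; endogenous factor activity at the PBREM element measured as reporter mRNA 24 h after dosing, via RT-PCR and capillary electrophoresis of fluorescent fragments; bidirectional fitting versus DMSO.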

For test [2], the target named is Paired box protein Pax-6 (Homo sapiens) (UniProt P26367). Put plainly: ATG_Pax6_CIS: Attagene CIS-FACTORIAL HepG2 Assay for human Paired Box 6 (PAX6) (AID 2282956). The note with it: HepG2 CIS-FACTORIAL PAX6 reporter transcription, RNA readout; actives raise or lower the signal. Summed up:
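Values derive from bidirectional curve fitting of reporter mRNA signal relative to DMSO. HepG2 cells bearing transfected cis-regulated MRTUs were exposed for 24 h; transcripts were read by RT-PCR and capillary electrophoresis.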

The nature of test [3]: ATG_Sox_CIS: Attagene CIS-FACTORIAL HepG2 Assay for human SRY-box transcription factor (SOX) (AID 2282960). Conditions: HepG2 Attagene cis-factorial SOX reporter, mRNA; actives raise or lower the signal. The method in brief:
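HepG2 cells transiently transfected with cis-element-driven multiple reporter transcription units, dosed 24 h; reporter mRNA measured by RT-PCR, FAM labelling, HpaI digestion and capillary electrophoresis. Bidirectional fit versus DMSO baseline.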

Test [4] addresses Transcription factor Sp1 (Homo sapiens) (UniProt P08047). In words: ATG_Sp1_CIS: Attagene CIS-FACTORIAL HepG2 Assay for human Specificity Protein 1 (Sp1) (AID 2282961). Conditions: HepG2 Sp1 cis-reporter transcription, actives raise or lower the signal. Summed up: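 HepG2 cells transiently transfected with multiple reporter transcription units driven by cis-regulatory elements; Sp1-responsive reporter mRNA measured 24 h after dosing by RT-PCR and capillary electrophoresis fluorescence, fitted bidirectionally against DMSO baseline.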

The nature of test [5]: ATG_SREBP_CIS: Attagene CIS-FACTORIAL HepG2 Assay for human Sterol Regulatory Element Binding (SREBP) (AID 2282962). The note with it: HepG2 Attagene cis-factorial SREBP reporter, mRNA; actives raise or lower the signal. The method in brief:
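Values derive from bidirectional curve fitting with DMSO as baseline. The underlying measurement is reporter mRNA from cis-element-regulated units in transiently transfected HepG2, quantified by RT-PCR and capillary electrophoresis after 24 h exposure.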

The target in test [6] is Signal transducer and activator of transcription 3 (Homo sapiens) (UniProt P40763). In words: ATG_STAT3_CIS: Attagene CIS-FACTORIAL HepG2 Assay for human Signal Transducer and Activator of Transcription 3 (STAT3) (AID 2282963). The note with it: HepG2, Attagene cis-factorial STAT3 reporter transcription; actives raise or lower the signal. Summed up: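 Readout is reporter transcript quantified by RT-PCR and capillary electrophoresis, with 6-FAM primer extension and HpaI digestion. Total RNA is taken 24 h after dosing transiently transfected HepG2 carrying cis-regulated reporter units. Bidirectional fit against DMSO.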
Sequence of Signal transducer and activator of transcription 3 (Homo sapiens) (P40763 whole entry, looked up): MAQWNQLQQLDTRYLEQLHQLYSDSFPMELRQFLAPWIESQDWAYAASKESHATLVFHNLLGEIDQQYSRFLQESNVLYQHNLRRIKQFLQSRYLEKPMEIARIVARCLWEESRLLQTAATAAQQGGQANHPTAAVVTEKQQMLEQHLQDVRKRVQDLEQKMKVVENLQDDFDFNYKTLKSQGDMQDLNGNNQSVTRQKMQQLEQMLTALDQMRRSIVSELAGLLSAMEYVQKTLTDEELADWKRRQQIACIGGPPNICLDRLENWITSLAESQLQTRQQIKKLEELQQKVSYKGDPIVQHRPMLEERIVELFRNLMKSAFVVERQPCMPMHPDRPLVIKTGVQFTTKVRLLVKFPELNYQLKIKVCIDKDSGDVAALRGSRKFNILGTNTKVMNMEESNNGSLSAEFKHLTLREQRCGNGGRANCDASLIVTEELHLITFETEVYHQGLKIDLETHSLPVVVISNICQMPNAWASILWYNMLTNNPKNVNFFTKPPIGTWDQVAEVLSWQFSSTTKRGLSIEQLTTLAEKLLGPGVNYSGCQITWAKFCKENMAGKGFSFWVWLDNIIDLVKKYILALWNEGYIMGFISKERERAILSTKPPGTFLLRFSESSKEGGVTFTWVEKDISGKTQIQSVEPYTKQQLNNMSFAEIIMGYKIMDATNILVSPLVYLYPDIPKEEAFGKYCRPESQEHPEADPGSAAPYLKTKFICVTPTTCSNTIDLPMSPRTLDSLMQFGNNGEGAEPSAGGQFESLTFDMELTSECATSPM

The nature of test [7]: ATG_TA_CIS: Attagene CIS-FACTORIAL HepG2 Assay for human TA Basal Promoter (AID 2282964). Conditions: HepG2 Attagene CIS-factorial TA basal promoter reporter; actives raise or lower the signal. Summed up:
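HepG2 cells transiently transfected with multiple reporter units under cis promoter elements, reporting endogenous transcription factor activity; this endpoint tracks the TA basal promoter as background control. Reporter mRNA after 24 h dosing measured by RT-PCR/capillary electrophoresis; bidirectional fits versus DMSO.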

Test [8] in a line: ATG_TCF_b_cat_CIS: Attagene CIS-FACTORIAL HepG2 Assay for human T-Cell-Factor with beta-catenin (TCF/b-cat) (AID 2282965). Conditions: HepG2 TCF/beta-catenin cis-reporter transcription, actives raise or lower the signal. Summed up:
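Endogenous transcription factor activity is captured through cis-promoter reporter constructs transiently introduced into human HepG2 liver cells. Induced reporter mRNA is measured after 24 h and fitted bidirectionally relative to DMSO.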

Test [9] in a line: ATG_TAL_CIS: Attagene CIS-FACTORIAL HepG2 Assay for human TAL Basal Promoter (AID 2282966).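 Note: background control endpoint measuring basal TAL promoter reporter mRNA not a specific factor.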 The note with it: HepG2 Attagene cis-factorial TAL promoter reporter; actives raise or lower the signal. The method in brief:
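Human hepatoma HepG2 cells, transfected with promoter-regulated reporter units, were treated 24 h. Reporter transcript levels, measured through RT-PCR and capillary electrophoresis, were fitted for gain or loss relative to DMSO.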

Test [10] in a line: ATG_VDRE_CIS: Attagene CIS-FACTORIAL HepG2 Assay for human Vitamin D Receptor Element (VDRE) (AID 2282968). The note with it: HepG2 VDRE cis-reporter transcription, actives raise or lower the signal. Summed up: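 Readout is VDRE-driven reporter mRNA reflecting endogenous factor activity in human HepG2 cells, sampled 24 h post-dose. Quantification used labelled RT-PCR products separated by capillary electrophoresis; bidirectional analysis relative to DMSO.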

In test [11] the target is Nuclear receptor subfamily 1 group I member 3 (Homo sapiens) (UniProt Q14994). In words: ATG_CAR_TRANS: Attagene TRANS-FACTORIAL HepG2 Assay for human Constitutive Androstane Receptor (CAR) (AID 2282969; active = hit-call score of the fitted dose curve at least 0.9, where 1 is the maximum;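 note: activators raise reporter mRNA above DMSO so AC50 marks induction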). The note with it: HepG2 Attagene TRANS-FACTORIAL CAR reporter. The method in brief:
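Signal is reporter mRNA induction relative to DMSO, measured 24 h after dosing by RT-PCR with fluorescent primer extension and capillary electrophoresis. Human HepG2 liver cells carried transiently transfected chimeric NR-Gal4/GAL4-UAS reporter constructs.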

The target in test [12] is Estrogen receptor (Homo sapiens) (UniProt P03372). Put plainly: ATG_ERa_TRANS: Attagene TRANS-FACTORIAL HepG2 Assay for human Estrogen Receptor alpha (ERa) (AID 2282970; active = hit-call score of the fitted dose curve at least 0.9, where 1 is the maximum). Conditions: HepG2 Attagene TRANS ERa GAL4 reporter, mRNA. The method in brief: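 Signal derives from fluorescence of labelled reporter PCR fragments separated by capillary electrophoresis. HepG2 cells transiently carrying multiple GAL4-UAS reporter units were treated 24 hours, and induction above DMSO baseline was fitted as activity.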
Sequence of Estrogen receptor (Homo sapiens) (P03372 whole entry, looked up, the tested form may be a part): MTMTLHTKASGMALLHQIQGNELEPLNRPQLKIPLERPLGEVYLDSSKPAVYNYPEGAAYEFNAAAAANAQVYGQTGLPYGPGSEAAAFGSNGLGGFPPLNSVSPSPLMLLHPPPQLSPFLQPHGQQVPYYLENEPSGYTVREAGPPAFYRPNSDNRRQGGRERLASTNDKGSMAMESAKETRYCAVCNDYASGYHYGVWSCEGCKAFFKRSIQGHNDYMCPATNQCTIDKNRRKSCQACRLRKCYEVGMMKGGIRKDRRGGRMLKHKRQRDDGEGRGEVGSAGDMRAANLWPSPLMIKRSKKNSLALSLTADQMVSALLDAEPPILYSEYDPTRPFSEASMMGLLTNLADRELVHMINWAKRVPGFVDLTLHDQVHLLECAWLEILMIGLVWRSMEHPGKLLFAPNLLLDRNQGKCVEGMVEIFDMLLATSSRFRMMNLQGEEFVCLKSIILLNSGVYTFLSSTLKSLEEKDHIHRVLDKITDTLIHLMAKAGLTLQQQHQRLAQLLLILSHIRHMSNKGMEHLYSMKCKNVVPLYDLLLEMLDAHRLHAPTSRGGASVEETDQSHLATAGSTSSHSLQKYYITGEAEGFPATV

Test [13] concerns the target X-box-binding protein 1 (Homo sapiens) (UniProt P17861). In words: ATG_Xbp1_CIS: Attagene CIS-FACTORIAL HepG2 Assay for human X-box Binding Protein 1 (XBP1) (AID 2282972). The note with it: HepG2 XBP1 cis-element reporter, Attagene multiplex; actives raise or lower the signal. Summed up:
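Human hepatoma HepG2, cis-element reporter system, 24 h treatment; mRNA quantified by RT-PCR/CE fluorescence; fit relative to DMSO.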

Test [14] in a line: ATG_M_19_TRANS: Attagene TRANS-FACTORIAL HepG2 Assay for M19 Transcription Factor (Internal Marker) (AID 2282974; active = hit-call score of the fitted dose curve at least 0.9, where 1 is the maximum). Conditions: HepG2 Attagene TRANS-FACTORIAL M19 internal marker reporter. The method in brief:
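HepG2 cells transiently transfected with multiple GAL4-UAS reporter transcription units were exposed to chemicals for 24 h. Reporter mRNA was read by RT-PCR, 6-FAM primer extension, HpaI digestion and capillary electrophoresis; gain of signal fitted relative to DMSO.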

A short description of test [15]: ATG_GAL4_TRANS: Attagene TRANS-FACTORIAL HepG2 Assay for GAL4 (Internal Marker) (AID 2282976; active = hit-call score of the fitted dose curve at least 0.9, where 1 is the maximum). Conditions: HepG2 Attagene TRANS GAL4 internal marker reporter. Summed up: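 Liver HepG2 line bearing multiplexed GAL4-UAS reporter constructs; 24 h chemical treatment. Transcripts were quantified as fluorescent fragments on capillary electrophoresis after RT-PCR and HpaI cut, with activity fitted upward from DMSO.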

Test [16] in a line: ATG_PXRE_CIS: Attagene CIS-FACTORIAL HepG2 Assay for human Pregnane X Receptor Element (PXRE) (AID 2282957). Conditions: HepG2 Attagene CIS-FACTORIAL PXRE reporter, mRNA; actives raise or lower the signal. Summed up:
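Bidirectional activity, baselined to DMSO, derived from reporter mRNA fluorescence (RT-PCR plus capillary electrophoresis) in HepG2 cells bearing cis-promoter reporter units, 24 h exposure.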

A short description of test [17]: ATG_PPRE_CIS: Attagene CIS-FACTORIAL HepG2 Assay for human Peroxisome Proliferator-activated Response Element (PPRE) (AID 2282958). The note with it: HepG2 PPRE cis-element reporter, Attagene transcription factor profiling; actives raise or lower the signal. The method in brief:
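HepG2 cells transiently transfected with multiplexed cis-element reporter units measure endogenous transcription factor activity. After 24 h compound exposure, reporter mRNA is quantified by RT-PCR, 6-FAM labeling, HpaI digestion and capillary electrophoresis; bidirectional fits are made against DMSO baseline.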

Test [18] can be described thus: ATG_RORE_CIS: Attagene CIS-FACTORIAL HepG2 Assay for human RAR-related Orphan Receptor Element (RORE) (AID 2282959). Conditions: HepG2 Attagene cis-factorial RORE reporter, mRNA; actives raise or lower the signal. Summed up: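 HepG2 cells transiently transfected with multiple cis-element reporter transcription units, exposed to chemical for 24 h. Reporter mRNA quantified by RT-PCR, 6-FAM primer-extension labeling, HpaI digestion and capillary electrophoresis; bidirectional fit versus DMSO baseline.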

Test [19] can be described thus: ATG_TGFb_CIS: Attagene CIS-FACTORIAL HepG2 Assay for human Transforming Growth Factor (TGF) (AID 2282967). Conditions: HepG2 Attagene CIS TGFb reporter, mRNA transcription; actives raise or lower the signal. The method in brief: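 HepG2 cells transiently transfected with cis-promoter-driven multiple reporter units measure endogenous TF activity; reporter mRNA quantified at 24 h by RT-PCR, FAM labeling, HpaI digestion and capillary electrophoresis. Bidirectional fit vs DMSO.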

Sequence of Paired box protein Pax-6 (Homo sapiens) (P26367 whole entry, looked up): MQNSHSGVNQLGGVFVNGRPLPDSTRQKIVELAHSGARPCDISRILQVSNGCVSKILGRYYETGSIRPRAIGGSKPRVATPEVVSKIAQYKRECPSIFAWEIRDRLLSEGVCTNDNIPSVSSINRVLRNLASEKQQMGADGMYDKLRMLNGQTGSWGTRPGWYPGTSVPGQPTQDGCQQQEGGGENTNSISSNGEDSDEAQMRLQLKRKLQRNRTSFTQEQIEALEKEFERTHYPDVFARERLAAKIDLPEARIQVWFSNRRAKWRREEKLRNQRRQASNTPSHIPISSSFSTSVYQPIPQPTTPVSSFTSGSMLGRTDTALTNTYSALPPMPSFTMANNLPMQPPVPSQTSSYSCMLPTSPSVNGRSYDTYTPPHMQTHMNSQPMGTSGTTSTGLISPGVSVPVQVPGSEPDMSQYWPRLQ
Sequence of X-box-binding protein 1 (Homo sapiens) (P17861 whole entry, looked up): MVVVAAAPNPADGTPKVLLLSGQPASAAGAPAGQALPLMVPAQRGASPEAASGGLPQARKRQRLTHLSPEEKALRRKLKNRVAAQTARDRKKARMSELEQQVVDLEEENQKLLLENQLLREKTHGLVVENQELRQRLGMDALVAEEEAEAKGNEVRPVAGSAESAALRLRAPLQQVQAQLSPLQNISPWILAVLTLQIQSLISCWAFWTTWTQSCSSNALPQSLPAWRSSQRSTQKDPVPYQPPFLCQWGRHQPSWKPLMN
Sequence of Transcription factor Sp1 (Homo sapiens) (P08047 whole entry, looked up): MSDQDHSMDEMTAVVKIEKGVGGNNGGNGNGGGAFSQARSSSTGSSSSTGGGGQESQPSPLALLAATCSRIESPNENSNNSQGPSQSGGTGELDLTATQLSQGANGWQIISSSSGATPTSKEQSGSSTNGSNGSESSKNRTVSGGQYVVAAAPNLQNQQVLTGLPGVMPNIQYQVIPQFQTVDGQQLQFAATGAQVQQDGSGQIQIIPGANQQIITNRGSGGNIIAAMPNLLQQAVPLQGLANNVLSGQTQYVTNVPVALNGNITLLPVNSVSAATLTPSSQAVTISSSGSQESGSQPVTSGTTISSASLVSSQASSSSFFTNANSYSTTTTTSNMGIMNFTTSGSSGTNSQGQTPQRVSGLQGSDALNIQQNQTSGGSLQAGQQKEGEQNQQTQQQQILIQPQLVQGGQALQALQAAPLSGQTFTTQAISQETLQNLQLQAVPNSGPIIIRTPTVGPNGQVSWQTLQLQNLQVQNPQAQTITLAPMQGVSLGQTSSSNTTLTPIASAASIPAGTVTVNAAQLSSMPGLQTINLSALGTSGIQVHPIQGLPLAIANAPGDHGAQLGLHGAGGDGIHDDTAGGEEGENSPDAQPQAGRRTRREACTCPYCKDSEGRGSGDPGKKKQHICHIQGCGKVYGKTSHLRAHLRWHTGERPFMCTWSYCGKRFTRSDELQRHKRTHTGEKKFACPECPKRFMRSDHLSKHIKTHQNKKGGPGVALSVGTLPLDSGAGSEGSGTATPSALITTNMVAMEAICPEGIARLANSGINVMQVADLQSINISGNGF
Sequence of Nuclear receptor subfamily 1 group I member 3 (Homo sapiens) (Q14994 whole entry, looked up, the tested form may be a part): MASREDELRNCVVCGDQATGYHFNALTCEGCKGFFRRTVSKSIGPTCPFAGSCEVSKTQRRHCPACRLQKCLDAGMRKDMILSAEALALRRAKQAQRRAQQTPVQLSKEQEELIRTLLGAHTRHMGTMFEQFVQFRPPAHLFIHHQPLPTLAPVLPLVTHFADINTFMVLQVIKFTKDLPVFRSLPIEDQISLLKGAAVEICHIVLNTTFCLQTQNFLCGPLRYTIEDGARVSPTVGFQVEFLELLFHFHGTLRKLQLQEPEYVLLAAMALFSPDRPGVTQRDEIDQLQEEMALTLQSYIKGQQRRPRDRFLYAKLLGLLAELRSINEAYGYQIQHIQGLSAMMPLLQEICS

With `CN(C)C`, the result in test [1], in test [2], in test [3], in [4], in test [5] and in [6] was inactive. For the same compound, the call in test [7], in test [8], in test [9], in test [10], in test [11] and in [12] was inactive. The outcome in test [13], in [14] and in test [15] was inactive.
As for `CCC(=O)OC/C=C(\C)CCC=C(C)C`, the compound was classed as inactive in test [2], in test [17], in [18], in test [3], in [4] and in [5]. Moreover, the compound was classed as inactive in test [6], in [7], in test [8], in [9], in test [19] and in test [10]. For the same compound, the call in [12], in [13], in test [14] and in test [15] was inactive. In test [16], the AC50 (commonly the midpoint of the concentration-response curve, whichever way the signal moves) is 44 µM (active).
As for `C=CC(C)(CCC=C(C)C)OC(=O)CC` (stereo not given), the outcome in test [1], in [2], in [18], in [3], in [4] and in test [5] was inactive. For the same compound, the result in [6], in test [7], in test [8], in test [9], in test [19] and in [10] was inactive. For the same compound, the result in [12], in test [13], in test [14] and in test [15] was inactive.
Take `CC/C=C\CCOC(C)OCC` (stereo not given): the compound was classed as inactive in test [2], in test [16], in test [17], in test [18], in test [3] and in [4]. Also, the result in test [5], in test [6], in test [7], in test [8], in test [9] and in [19] was inactive. The result in [10], in test [11], in test [12], in [13] and in test [15] was inactive.
